In the library only some 5.4% were active in any assay of this set; here they are far more common.
AHR act: human AHR activation; 320,000 compounds, 2.5% hits; AHR-responsive luciferase reporter cells, luminescence; activation, % at 5 µM; in the data active means activation above about 47%;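 further: 0% = vehicle wells and 100% = reference agonist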
HSF1 inhib: HSF1 inhibition. NIH3T3-HGL HSE-luciferase, MG132-induced, luminescence 8 h; active compounds read low. activity change, negative = inhibition, % at 7.5 µM (by protocol). 300,000 compounds, 0.77% hits. AID 2098;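 active means more than half of replicate wells show activity change below -50%, luminescence cut by over half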;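 further: luciferase reports HSF-1 transcriptional activity via heat shock element; 0% = median of DMSO wells and -100% = zero luminescence signal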
NR0B1 inh: NR0B1 (DAX1) inhibition; AID 504766; 340,000 compounds, 0.99% hits; HEK293 Gal4-DAX1 luciferase reporter, luminescence; inhibition, % at 6.75 µM;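 active means inhibition above the mean over all tested compounds plus 3 SD, cut at about 4.2% in these data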;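 further: 0% = DAX1-transfected cells with DMSO and 100% = empty-vector control cells with DMSO; inhibition shows as a rise in luminescence from relieved DAX1 repression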
Target sequence (P51843 207-470 limits assumed): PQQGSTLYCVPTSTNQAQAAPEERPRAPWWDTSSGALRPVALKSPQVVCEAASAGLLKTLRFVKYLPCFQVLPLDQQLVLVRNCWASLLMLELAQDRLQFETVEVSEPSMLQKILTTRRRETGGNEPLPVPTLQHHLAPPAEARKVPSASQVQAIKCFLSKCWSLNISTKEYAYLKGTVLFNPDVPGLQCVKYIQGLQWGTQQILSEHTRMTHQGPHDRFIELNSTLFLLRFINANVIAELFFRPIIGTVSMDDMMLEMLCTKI
HSF1 activator: increases HSF-1 driven luciferase reporter signal. NIH3T3-HGL HSF-1 luciferase reporter, MG132, 8 h; 100% = twice DMSO control signal. activation, % at 9 µM. 300,000 compounds, 1.7% hits. AID 504408;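 active means mean replicate activation of at least 50% with a set share of replicates each reaching 50%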;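 further: 0% = median of the neutral control wells and 100% = twice that signal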
FXN GAA850 act: increases GAA850 frataxin promoter reporter activity; HEK293 lucGAA850 FXN promoter luciferase reporter, 24 h; percent of 10 µM SAHA response; activation, % at 6 µM; 360,000 compounds, 0.56% hits; AID 540364;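 active means activation above the average of all compounds screened plus 3 SD, cutoff fixed separately per campaign, cut at about 7.5% in these data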;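 further: 0% = DMSO wells and 100% = 10 µM SAHA wells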
The depositor's hits bear a star; ? = inconclusive; · = no result shown.

SMILES | AHR act | HSF1 inhib | NR0B1 inh | HSF1 activator | FXN GAA850 act
O=C(/C=C/c1ccco1)Nc1cccc(NC(=O)/C=C/c2ccco2)n1 | 19.8 | 46.0 | 1.8 | 80.7* | 3.5
Cc1onc(-c2c(F)cccc2Cl)c1C(=O)c1ccc(F)cc1 | -2.9 | -8.1 | · | 4.4 | -1.0
CCN1CCN(CCCNC(=O)c2cc3c(=O)oc4ccc(C)cc4c3s2)CC1 | -0.3 | 6.2 | 2.4 | -17.6 | 0.1
Cc1nn(-c2ccccc2)c2nc(N)c(C#N)c(-c3ccc(C(C)(C)C)cc3)c12 | -0.6 | 2.8 | 0.7 | 4.8 | 1.0
Cc1ccc(-n2ncc3c(SCC(N)=O)ncnc32)cc1C | · | 27.3 | 4.3* | 67.4* | -4.0
O=C(Cc1coc2ccc3ccccc3c12)Nc1nnc(C2CC2)s1 | 68.6* | -8.6 | -2.6 | -6.2 | -6.6
O=C(c1ccc2oc(CCCc3ccccc3)nc2c1)N1CCCC1 | 12.0 | 46.0 | 1.2 | 86.8* | 2.6
Cc1cnc(C(=O)Nc2ccccc2-n2cccc2)cn1 | 9.7 | -60.3* | 1.7 | -68.0 | -0.1
Cc1ccc(-c2nnc(-c3ccccc3)o2)cc1 | 7.7 | 16.9 | 1.4 | 24.0 | 5.5
Cc1cccc2sc(NC(=O)c3ccc(Cl)s3)nc12 | 48.3* | 11.0 | 1.4 | 32.1 | 1.0
Cc1ccc(NC(=O)CSc2nnc(-c3cccs3)o2)cc1S(=O)(=O)N(C)C | 55.7* | 12.1 | · | -1.6 | ·
O=C(Nc1nc2ccccc2[nH]1)c1cc2ccccc2o1 | 56.4* | 21.2 | 0.0 | 34.1 | 2.5
CCOc1ccc2c(C)nc(NC3=NC(C)(C)C=C(C)N3)nc2c1 | 63.8* | -8.2 | -0.2 | -0.1 | 0.7
Cn1c(CNc2ccccc2)nc2ccccc21 | 64.8* | 16.6 | 1.6 | 38.9 | 4.1
COc1ccc(-c2nc(SCC(=O)NC3CCCCC3)n[nH]2)cc1 | · | 1.1 | -0.7 | 14.0 | -2.7
CCc1ccccc1NC(=O)Nc1ccc(F)cc1 | 9.4 | -1.5 | 0.8 | -2.4 | -0.2
CN1CCC/C1=C/C=C1\SC(=S)NC1=O | 3.2 | · | 2.8 | · | 2.9
C#CCOCCOCCOCCNc1nc(N2CCN(C(=O)[C@H](CCCCN)n3cc([C@@H](N)CC(N)=O)nn3)CC2)nc(N2CCN(C(=O)[C@H](CCCCN)n3cc([C@@H](N)CC(N)=O)nn3)CC2)n1 | -1.3 | · | 4.5* | · | 0.6
Cc1ccc(C2CN(CCC(N)=O)C(=O)CO2)cc1 (centres undefined) | -2.5 | · | -0.4 | · | 1.8
Oc1c(C=NCc2ccccc2)sc2ccccc12 | 8.4 | 20.9 | 11.9* | 36.4 | 1.6
Cc1ccc(C)c(NC(=O)C(Sc2nc3ccc(C)cc3[nH]2)c2ccccc2)c1 (centres undefined) | 43.1 | -7.3 | -1.6 | 11.3 | 0.8
O=C(Nc1ccccc1O)c1cccc(NC(=O)c2ccco2)c1 | 54.1* | 13.2 | -0.1 | 31.1 | 0.9
CCOc1ccccc1NC(=O)n1ncc2c(C)cccc21 | 47.9* | 7.8 | 0.6 | 13.3 | 0.0
CC(Cc1ccco1)NC(=O)c1ccc(C(F)(F)F)cc1 (centres undefined) | 1.1 | 32.8 | -0.7 | 66.0* | 4.8
O=C1C=C(c2ccc(Cl)c(C(F)(F)F)c2)C[C@@H](c2ccc(Cl)cc2)C1 | 0.4 | · | 2.7 | · | 1.1
SMILES | AHR act | HSF1 inhib | NR0B1 inh | HSF1 activator | FXN GAA850 act
CC(C)c1ccc(O)c(C(=O)c2cnn(-c3ccccc3)c2)c1 | 13.2 | -6.9 | 0.2 | 8.6 | 2.0
COc1c(F)c(F)c(C(=O)Nc2ccccc2N2CCN(C(C)=O)CC2)c(F)c1F | 49.6* | 0.9 | 0.3 | -6.8 | -0.9
COc1ccc(CNC(=O)c2ccc(Br)o2)cc1 | 3.7 | -0.3 | 0.7 | 10.4 | 0.1
CCc1ccc2[nH]c(O)c(N=Nc3nc(-c4ccccc4)cs3)c2c1 | 62.7* | -89.0* | 0.0 | -91.3 | 0.9
Cc1cnc(C(=O)OCC(=O)Nc2cc(-c3cc(C)c(C)cc3C)nn2-c2ccccc2)cn1 | 59.9* | -5.2 | -0.6 | -3.4 | 0.9
CCCCOc1ccc(-c2nc(/C=N/c3nccs3)c(O)o2)cc1 | 1.4 | 10.1 | 0.1 | ? | 0.9
C=CCn1c(SCc2ccccc2Cl)nnc1-c1sc2nc(C)cc(C)c2c1N | 79.4* | -8.6 | 0.4 | -12.8 | 1.2
O=C(Nc1cc([N+](=O)[O-])ccc1N1CCOCC1)c1ccco1 | -1.2 | -10.2 | -1.2 | 7.2 | 1.2
COc1cccc(-c2nnc3n2N=C(C(C)(C)C)CS3)c1 | 4.1 | -63.0* | -0.9 | -65.6 | -8.7
CCOC(=O)c1nnsc1Nc1ccc(C)c(C)c1 | -1.9 | 31.5 | 4.3* | ? | 1.9
c1ccc2c(c1)oc1c(N3CCOCC3)ncnc12 | 72.6* | -3.4 | 1.0 | 6.9 | 0.6
Cc1nn2cc(-c3ccccc3)nc2s1 | -0.3 | 8.2 | -1.0 | 34.7 | 0.6
CN(C)c1ncc(CN2CCC(C(=O)Nc3ccc(-n4cccn4)cc3)CC2)s1 | -1.1 | -2.7 | 0.0 | 0.5 | 0.4
CC1Cc2ccccc2N1CC(=O)NC(=O)NCc1ccccc1 (centres undefined) | 1.8 | -74.9* | -0.4 | -74.9 | 1.6
COc1cccc(NCc2cc(=O)oc3cc(C)c(O)cc23)c1 | 16.4 | 5.9 | -0.4 | 5.8 | 0.7
COc1ccc(-c2[nH]ncc2CN(C)CCCN2CCOCC2)cc1F | -1.9 | -3.8 | 5.9* | 6.6 | -1.0
N#C/C(=C\c1ccc(-c2cccc([N+](=O)[O-])c2)o1)C(=O)Nc1nc(-c2cccs2)cs1 | 78.5* | -2.9 | 2.0 | 3.6 | 2.5
N#C/C(=C\c1cccs1)C(=O)NCc1ccccc1 | -1.6 | 0.3 | -0.4 | 13.9 | 1.2
Cc1ccc2c(c1)sc1nc(=O)n(-c3ccc(Cl)cc3)c(=O)n12 | 15.2 | -4.1 | -1.1 | 31.7 | 0.5
O=C(NCc1ccco1)c1ccc(C(F)(F)F)cc1 | -0.5 | 12.1 | · | 26.5 | 0.9
Cc1cc(NC(=O)c2ccccc2)nc2c1c(=O)oc1ccccc12 | 23.7 | -0.6 | 0.6 | 1.8 | -2.9
O=C(Nc1ccc(F)cc1)N1CCc2ccccc2C1 | 69.2* | 15.3 | 0.6 | 14.8 | 2.4
CC(CCN1C(N(C)C)=NC[C@@H]1C)c1ccccc1 (some centres undefined) | 5.7 | · | -0.4 | · | 2.0
COc1cc(NC(=O)c2cccc3c(-c4cnn(C)c4)coc23)cc(OC)c1OC | · | · | · | · | -8.4
O=C(CC1CCC1)Nc1cccc2c([N+](=O)[O-])cccc12 | -0.7 | 1.4 | · | 9.6 | 0.2
Cn1ncc(Br)c1C(=O)Nc1ccc(Cl)cn1 | 64.8* | -2.3 | 2.0 | 6.9 | 1.8

Compound activity deposited in PubChem by several laboratories.
